Bioassay records from PubChem BioAssay.
The sample as a whole holds a higher share of hits than the screen did.
CBX7 AlphaScr: inhibitors of human CBX7 binding to H3K27me3 peptide; hit rate 1.1% among 66,000; normalised signal (fraction of DMSO) (concentration not given with the values); O95931; AlphaScreen His6-CBX7 / biotin-H3K27me3 peptide binding; stronger effect = lower value; in the data active = normalised signal below about 0.5
Target sequence (O95931 whole entry, looked up): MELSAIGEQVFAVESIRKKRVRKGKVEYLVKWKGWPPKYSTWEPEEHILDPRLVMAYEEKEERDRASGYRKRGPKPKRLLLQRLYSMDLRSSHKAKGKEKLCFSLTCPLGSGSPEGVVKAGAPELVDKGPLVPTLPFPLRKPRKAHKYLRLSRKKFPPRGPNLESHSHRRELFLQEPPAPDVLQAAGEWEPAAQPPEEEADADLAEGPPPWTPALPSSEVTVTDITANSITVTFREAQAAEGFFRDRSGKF
The depositor's hits bear a star.

SMILES	CBX7 AlphaScr
CC(C)CCNS(=O)(=O)c1ccc2c(c1)CCN2C(=O)C1CC1	1.07
CCn1c(COc2cccc3cccnc23)nnc1SCC(=O)OC	0.979
Cc1[nH]c2ccc(OCc3ccccc3)cc2c1CCNC(=O)c1ccnn1C	0.484*
Fc1cccc(-c2nc(-c3ccccc3)c(-c3cccs3)[nH]2)c1	0.971
O=C(Nc1nccs1)c1ccc(S(=O)(=O)N2CCOCC2)cc1	1.12
CCCCN(CC)S(=O)(=O)c1ccc(C(=O)Nc2c(C(=O)OCC)oc3ccccc23)cc1	1.1
CCCn1cc(C2CC(=O)N(c3ccc(Br)cc3)C2=O)c2ccccc21 (stereo not given)	1.07
CCOc1nc(-c2ccccc2)c2cc(Cl)ccc2n1	0.997
Fc1ccc(-c2nnc3ccc4ccccc4n23)cc1	0.872
O=C(CC(C(=O)N1CCc2ccccc21)n1ccnc1)NCCCN1CCOCC1 (stereo not given)	0.992
Cc1ccc(S(=O)(=O)c2nc(-c3ccccc3F)oc2N2CCCCC2)cc1	0.483*
CC1(C)CC(=O)N(CC(=O)N2CCN(c3ncccn3)CC2)c2ccccc2S1	1.02
CCc1ccccc1NC(=O)CCCN1C(=O)c2cccnc2C1=O	0.679
O=C(CSc1nnc(-c2cccnc2)o1)Nc1ccc(Br)cc1	1.02
Cc1ccc2cc(CCNC(=O)c3ccccc3F)c(=O)[nH]c2c1	1.02
CCN1CCn2c3c(c4cc(Cl)ccc42)CCCC31 (stereo not given)	0.985
Cc1nnc(NC(=O)c2ccc(S(=O)(=O)N3CCCC(C)C3)cc2)o1 (stereo not given)	0.746
CN(C)CCCN1C(=O)CCn2c(-c3ccccc3)c(-c3ccccc3)c3cccc1c32	0.491*
Cc1nc(N2CCC(C)CC2)c2c(C)c(C(=O)NC3CCCC(C)C3C)sc2n1 (stereo not given)	1.02
Cc1ccc(CNC(=O)c2cc(Nc3ccccc3)nc3ccccc23)cc1	0.948
CCc1nnc(NC(=O)c2ccc(S(=O)(=O)N3CCCCCC3)cc2)o1	0.043*
Cn1c(C(=O)O)c(CC(=O)N2CCN(c3ccc(F)cc3)CC2)c2ccccc21	1.06
Cc1ccc(OCc2nc(C#N)c(N3CCC(Cc4ccccc4)CC3)o2)cc1	0.6
COc1ccc(-c2noc(COc3ccc(Br)cc3Cl)n2)cc1	1.08
CCOC(=O)c1cnc2c(C)cc(C)cc2c1Nc1ccc(N2CCCCC2)cc1	0.284*
SMILES	CBX7 AlphaScr
COC(=O)c1cn(-c2ccccc2)nc1-c1ccc(OC)cc1	1.04
O=C(CC(C(=O)N1CCc2ccccc21)n1ccnc1)NC(c1ccccc1)c1ccccc1 (stereo not given)	0.451*
COc1ccc(-c2nc(-c3cccc(F)c3)[nH]c2-c2ccc(OC)cc2)cc1	0.575
O=C(NCCc1ccccc1)C1CCN(S(=O)(=O)c2cccc3cccnc23)CC1	1.12
CCc1nnc(NC(=O)c2ncn[nH]2)s1	0.382*
CN(C1CCCCC1)S(=O)(=O)c1ccc(C(=O)Nc2nnc(-c3cccs3)o2)cc1	0.923
Cc1nc(N)sc1-c1csc(Nc2cccc(Cl)c2)n1	0.772
COCc1nnc(NC(=O)c2ccc(S(=O)(=O)N(C)C)cc2)o1	0.559
COC(=O)c1ccc(C(=O)NCCc2c(C)[nH]c3ccc(OCc4ccccc4)cc23)cc1	0.823
CCOc1cccc2sc(NC(=O)c3ccc(S(=O)(=O)N4CCCc5ccccc54)cc3)nc12	1.19
CCOc1cc2c(cc1OCC)C1C(C(=O)Nc3ccccc3C)c3ccccc3C(=O)N1CC2 (stereo not given)	1.06
Cc1nc(Nc2cccc(C(F)(F)F)c2)c2c3c(sc2n1)CCCC3	1.26
O=C(C1CC1)N1CCc2cc(S(=O)(=O)NCCN3CCN(c4ccccc4)CC3)ccc21	0.974
Clc1ccc(Nc2c(-c3ccccn3)nc3cnccn23)cc1	0.798
Cc1cccc2nc(-c3cccnc3)c(Nc3ccc(C(C)C)cc3)n12	0.869
NC(=O)c1ccc(-c2ncc(-c3ccccc3)o2)cc1	0.424*
CCc1nnc(NC(=O)c2ccc(C(C)(C)C)cc2)s1	0.985
O=C1CC(c2ccc(OC(F)(F)F)cc2)c2cc3c(cc2N1)OCCO3 (stereo not given)	0.907
COC(=O)c1c[nH]n2c(=O)c(Cc3ccc(C)cc3)c(C)nc12	1.18
O=C(NCc1cccnc1)C1CC1(c1ccccc1)c1ccccc1 (stereo not given)	0.854
COc1ccc(-c2cc(C(=O)NC3CCCC3)no2)cc1	1.25
COc1ccc(C2CC(=O)N(CC(=O)Nc3cc(C)cc(C)c3)c3ccccc3S2)cc1OC (stereo not given)	1.07
CCCCN(C)S(=O)(=O)c1ccc(C(=O)Nc2ccc(-c3nc4ccccc4[nH]3)cc2)cc1	0.945
Cn1c(=O)c(=O)n(C)c2cc(S(=O)(=O)Nc3ccccc3F)ccc21	0.821
CCOC(=O)c1cnc2c(OC)cccc2c1NC(C)c1ccccc1 (stereo not given)	1.04
SMILES	CBX7 AlphaScr
COc1ccc(-c2nn(C)c3sc(C(=O)NC4CCCCC4)cc23)cc1OC	0.974
Cc1nnc(NC(=O)c2ccc(S(=O)(=O)N3CCCc4ccccc43)cc2)o1	0.0335*
CC(C)(C)C(C(Oc1ccc(Cl)cc1)n1cncn1)n1nnnc1C(c1ccccc1Cl)N1CCCCC1 (stereo not given)	0.755
COc1ccc(OC)c(NC2c3ccccc3C(=O)N2c2ccc(Cl)cn2)c1 (stereo not given)	0.344*
OC1(c2ccc3c(c2)c2c4n3CCN(Cc3ccccc3)C4CCC2)CCCC1 (stereo not given)	0.369*
COc1ccc(-c2nc(-c3ccccc3)c(-c3ccc(Sc4ccccc4)cc3)[nH]2)cc1	0.521
CC(C)Oc1ccccc1NC(=O)C1OC2OC3(CCCCC3)OC2C2OC3(CCCCC3)OC12 (stereo not given)	0.846
CCCCN(C)S(=O)(=O)c1ccc(C(=O)Nc2c(C(=O)OCC)oc3ccccc23)cc1	1.13
CCc1ccc(S(=O)(=O)Nc2ccc3oc4c(c3c2)CC(C(C)(C)C)CC4)cc1 (stereo not given)	0.783
Cc1ccc(Nc2c(-c3ccccn3)nc3ccc(Cl)cn23)cc1	0.765
O=C(NCc1ccc2c(c1)OCO2)[C@@H](c1ccccc1)N1Cc2ccccc2C1=O	1.05
O=C(CC(Sc1cccc2cccnc12)c1ccc(F)cc1)c1cccs1 (stereo not given)	0.00632*
CCCCN(C)S(=O)(=O)c1ccc(C(=O)Nc2nnc(COC)o2)cc1	0.0893*
O=C(Nc1ccccc1Br)C1CCCN(S(=O)(=O)c2cccc3cccnc23)C1 (stereo not given)	1.02
COc1ccc(CCNC(=O)Cn2ncc3ccsc3c2=O)cc1OC	0.981
COc1cc(OC)cc(C(=O)Nc2cccc(-c3nc4cc(C)ccc4o3)c2)c1	0.997
COc1ccc(C2c3c(-c4ccccc4)n[nH]c3C(=O)N2c2ccccc2)cc1 (stereo not given)	0.381*
CCc1cc(-c2nc(-c3ccc(Cl)c(Cl)c3)cs2)ccn1	1.16
COC(=O)CNc1c(-c2c[nH]c3ccccc23)nc2ccc(Br)cn12	0.799
Cc1nc2cc(-c3ccc(Cl)cc3)nn2c(C)c1CCC(=O)NCc1ccc(F)cc1	1.14
CCN(CCCNC(=O)c1ccc(NC2=NC3CS(=O)(=O)CC3S2)cc1)c1ccccc1 (stereo not given)	0.918
CCCCOc1ccc(-c2nc3ccccc3c(C(=O)O)c2C)cc1	1.03
COc1ccc(CCn2c(=O)c3cccnc3n(CC#N)c2=O)cc1OC	0.911
CC1CN(S(=O)(=O)c2ccc(C(=O)Nc3nnc(-c4cccs4)o3)cc2)CC(C)O1 (stereo not given)	0.77
Cc1cc(N2CCC(C)CC2)nc2ccc(NC(=O)c3cnccn3)cc12	0.952
